# Values joined by “and” are separate entries in the source; they are usually repeats but may differ in a detail not shown here. Equal entries are not always repeated. The source holds several records for some structures; these can differ, active in one and inactive in another. Active and inactive are the calls of the source. Rule for the calls: active = hit-call score of the fitted dose curve at least 0.9, where 1 is the maximum; inactive = score below 0.9.
# Tests used:
# Details in all cases: mRNA level, 48 h; actives raise or lower the signal
# [1] = read-out: CYP4A11 (gene 1579); test: LTEA_HepaRG_CYP4A11: Life Technologies and Expression Analysis (LTEA) Assay for CYP4A11 using HepaRG (AID 2283486)
# Method in brief: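 Readout is CYP4A11 transcript level by qRT-PCR, normalized to three housekeeping genes and fitted bidirectionally against 0.5% DMSO. Human HepaRG cells were treated 48 h, in duplicate, with an 8-point half-log series topping at 100 uM.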
# [2] = read-out: Cytochrome P450 3A4 (Homo sapiens) (UniProt P08684); test: LTEA_HepaRG_CYP3A4: Life Technologies and Expression Analysis (LTEA) Assay for CYP3A4 using HepaRG (AID 2283487)
# Method in brief: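 In a human hepatic line (HepaRG), duplicate wells were treated 48 h with up to 100 uM chemical in half-log dilutions. Endpoint: CYP3A4 mRNA induction or loss relative to 0.5% DMSO vehicle, by qRT-PCR.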
# [3] = read-out: Pro-epidermal growth factor (Homo sapiens) (UniProt P01133); test: LTEA_HepaRG_EGF: Life Technologies and Expression Analysis (LTEA) Assay for Epidermal growth factor (EGF) using HepaRG (AID 2283489)
# Method in brief: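 EGF transcript measured by Fluidigm TaqMan qRT-PCR with three housekeeping genes for normalization, 48 h after dosing HepaRG cultures in duplicate (top 100 uM, half-log steps, 0.5% DMSO vehicle). Gain or loss relative to DMSO fitted.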
# [4] = read-out: Early growth response protein 1 (EGR1) transcription factor, EGR1 (gene 1958); test: LTEA_HepaRG_EGR1: Life Technologies and Expression Analysis (LTEA) Assay for Early growth response protein 1 (EGR1) transcription factor using HepaRG (AID 2283490)
# Method in brief: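 HepaRG, 48 h exposure, 8-pt half-log series from 100 uM, 0.5% DMSO vehicle; EGR1 transcript by TaqMan qRT-PCR (Fluidigm array), housekeeping-normalized; bidirectional fit relative to DMSO baseline.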
# [5] = read-out: Ezrin (EZR), EZR (gene 7430); test: LTEA_HepaRG_EZR: Life Technologies and Expression Analysis (LTEA) Assay for Ezrin (EZR) using HepaRG (AID 2283491)
# Method in brief: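 Gain or loss of EZR mRNA is scored relative to 0.5% DMSO in human HepaRG cultures treated 48 h with test chemicals in duplicate, eight half-log concentrations from 100 uM.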
# [6] = read-out: CYP3A5 (gene 1577); test: LTEA_HepaRG_CYP3A5: Life Technologies and Expression Analysis (LTEA) Assay for CYP3A5 using HepaRG (AID 2283493)
# Method in brief: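 Readout was CYP3A5 mRNA by qRT-PCR. HepaRG cultures were exposed for 48 h in serum-free induction medium to chemicals at up to 100 uM, and responses were fitted in both directions relative to DMSO vehicle.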
# [7] = read-out: Fatty Acid-Binding Protein 1 (FABP1), FABP1 (gene 2168); test: LTEA_HepaRG_FABP1: Life Technologies and Expression Analysis (LTEA) Assay for Fatty Acid-Binding Protein 1 (FABP1) using HepaRG (AID 2283494)
# Method in brief: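 qRT-PCR readout of FABP1 transcript (normalized to three housekeeping genes) after 48 h chemical exposure of HepaRG cells; eight concentrations, half-log steps, max 100 uM, 0.5% DMSO vehicle; gain or loss fitted relative to DMSO baseline.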
# [8] = read-out: Cytochrome P450 4A22 (Homo sapiens) (UniProt Q5TCH4); test: LTEA_HepaRG_CYP4A22: Life Technologies and Expression Analysis (LTEA) Assay for Cytochrome P450 4A22 (CYP4A22) using HepaRG (AID 2283495)
# Method in brief: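 Gene expression measured by qRT-PCR against three housekeeping genes (ACTB, GAPDH, POLR2A), with gain or loss fitted relative to 0.5% DMSO vehicle. HepaRG cultures received 48 h chemical treatment, top concentration 100 uM, half-log steps, duplicate wells.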
# [9] = read-out: Cytochrome P450 7A1 (Homo sapiens) (UniProt P22680); test: LTEA_HepaRG_CYP7A1: Life Technologies and Expression Analysis (LTEA) Assay for Cytochrome P450 7A1 (CYP7A1) using HepaRG (AID 2283496)
# Method in brief: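 Using 0.5% DMSO as vehicle and baseline, chemicals were tested in duplicate over an 8-point range from 100 uM on HepaRG cells for 48 h; qRT-PCR signals were normalised to ACTB, GAPDH and POLR2A.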
# [10] = read-out: Glutathione S-Transferase (GSTA2), GSTA2 (gene 2939); test: LTEA_HepaRG_GSTA2: Life Technologies and Expression Analysis (LTEA) Assay for Glutathione S-Transferase (GSTA2) using HepaRG (AID 2283497)
# Method in brief: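 qRT-PCR readout of GSTA2 transcript, normalized to three housekeeping genes, fitted bidirectionally against 0.5% DMSO baseline. Differentiated HepaRG cells received compound for 48 h at 8 concentrations (top 100 uM, half-log steps).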
# [11] = read-out: Glutamate-cysteine ligase catalytic (GCLC), GCLC (gene 2729); test: LTEA_HepaRG_GCLC: Life Technologies and Expression Analysis (LTEA) Assay for Glutamate-cysteine ligase catalytic (GCLC) using HepaRG (AID 2283498)
# Method in brief: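 HepaRG, 48 h exposure, 8-pt half-log series from 100 uM, 0.5% DMSO vehicle; TaqMan qRT-PCR for GCLC mRNA, housekeeping-normalized; bidirectional curve fit vs DMSO baseline.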
# [12] = read-out: growth arrest and DNA damage 45 (GADD45G), GADD45G (gene 10912); test: LTEA_HepaRG_GADD45G: Life Technologies and Expression Analysis (LTEA) Assay for growth arrest and DNA damage 45 (GADD45G) using HepaRG (AID 2283499)
# Method in brief: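 GADD45G transcript level by qRT-PCR (housekeeping-normalized: ACTB, GAPDH, POLR2A) after 48 h chemical treatment of a single HepaRG lot in serum-free induction medium; eight-point half-log series up to 100 uM in 0.5% DMSO, duplicates, up- or down-regulation scored.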
# [13] = read-out: Glutamate-cysteine ligase regulatory (GCLM), GCLM (gene 2730); test: LTEA_HepaRG_GCLM: Life Technologies and Expression Analysis (LTEA) Assay for Glutamate-cysteine ligase regulatory (GCLM) using HepaRG (AID 2283500)
# Method in brief: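 In this multiplexed HepaRG gene-expression assay, GCLM mRNA change after 48 h treatment (8 concentrations, max 100 uM) was scored against DMSO by bidirectional curve fitting.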
# [14] = read-out: Glutathione S-transferase M3 (GSTM3), GSTM3 (gene 2947); test: LTEA_HepaRG_GSTM3: Life Technologies and Expression Analysis (LTEA) Assay for Glutathione S-transferase M3 (GSTM3) using HepaRG (AID 2283501)
# Method in brief: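 GSTM3 transcript levels came from Fluidigm TaqMan qRT-PCR normalized to three housekeeping genes, fitted in both directions against DMSO. HepaRG cultures received chemicals for 48 h in serum-free induction medium (0.5% DMSO), 8 half-log concentrations up to 100 uM, duplicate.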
# [15] = read-out: Heat shock 70 kDa protein 1 (HSPA1A), gene 3303; test: LTEA_HepaRG_HSPA1A: Life Technologies and Expression Analysis (LTEA) Assay for Heat shock 70 kDa protein 1 (HSPA1A) using HepaRG (AID 2283502)
# Method in brief: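 An oxidative-stress marker readout: HepaRG cells treated 48 h in duplicate with an eight-point series (highest 100 uM) had HSPA1A mRNA quantified by TaqMan qRT-PCR. Activity was fitted in both directions using 0.5% DMSO as baseline.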
# [16] = read-out: Hypoxia-inducible factor 1-alpha (Homo sapiens) (UniProt Q16665); test: LTEA_HepaRG_HIF1A: Life Technologies and Expression Analysis (LTEA) Assay for Hypoxia-inducible factor 1 (HIF1A) Trancription factor using HepaRG (AID 2283503);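 note: HIF1A transcript by TaqMan qRT-PCR normalized to ACTB GAPDH and POLR2A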
# Method in brief: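 Gain- or loss-of-signal HIF1A mRNA changes are fitted against a DMSO baseline. HepaRG cultures receive eight concentrations, highest 100 uM, for 48 h in serum-free induction medium with 0.5% DMSO.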
# [17] = read-out: 3-Hydroxy-3-Methylglutaryl-CoA Synthase 2 (HMGCS2), HMGCS2 (gene 3158); test: LTEA_HepaRG_HMGCS2: Life Technologies and Expression Analysis (LTEA) Assay for 3-Hydroxy-3-Methylglutaryl-CoA Synthase 2 (HMGCS2) using HepaRG (AID 2283504)
# Method in brief: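 Readout is HMGCS2 transcript by qRT-PCR, housekeeping-normalised (ACTB/GAPDH/POLR2A) and fitted bidirectionally against 0.5% DMSO. Differentiated HepaRG cells received chemicals 48 h, duplicate wells, eight half-log concentrations topping at 100 uM.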
# [18] = read-out: Cytochrome P450 3A7 (Homo sapiens) (UniProt P24462); test: LTEA_HepaRG_CYP3A7: Life Technologies and Expression Analysis (LTEA) Assay for CYP3A7 using HepaRG (AID 2283492)
# Method in brief: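 CYP3A7 transcript measured by qRT-PCR (ACTB, GAPDH, POLR2A normalization) after 48 h chemical exposure of HepaRG cells in duplicate. Eight half-log concentrations, maximum 100 uM, 0.5% DMSO vehicle; bidirectional curve fitting against DMSO baseline.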
# [19] = read-out: DNA damage-inducible transcript 3 (DDIT3), DDIT3 (gene 1649); test: LTEA_HepaRG_DDIT3: Life Technologies and Expression Analysis (LTEA) Assay for DNA damage-inducible transcript 3 (DDIT3) using HepaRG (AID 2283488)
# Method in brief: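 Eight-point concentration-response (100 uM highest, half-log dilutions) in HepaRG, 48 h, duplicate wells. Endpoint: qRT-PCR mRNA, normalized (ACTB, GAPDH, POLR2A), bidirectional fitting with DMSO as baseline.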
# Chain of Hypoxia-inducible factor 1-alpha (Homo sapiens) (Q16665 whole entry, looked up): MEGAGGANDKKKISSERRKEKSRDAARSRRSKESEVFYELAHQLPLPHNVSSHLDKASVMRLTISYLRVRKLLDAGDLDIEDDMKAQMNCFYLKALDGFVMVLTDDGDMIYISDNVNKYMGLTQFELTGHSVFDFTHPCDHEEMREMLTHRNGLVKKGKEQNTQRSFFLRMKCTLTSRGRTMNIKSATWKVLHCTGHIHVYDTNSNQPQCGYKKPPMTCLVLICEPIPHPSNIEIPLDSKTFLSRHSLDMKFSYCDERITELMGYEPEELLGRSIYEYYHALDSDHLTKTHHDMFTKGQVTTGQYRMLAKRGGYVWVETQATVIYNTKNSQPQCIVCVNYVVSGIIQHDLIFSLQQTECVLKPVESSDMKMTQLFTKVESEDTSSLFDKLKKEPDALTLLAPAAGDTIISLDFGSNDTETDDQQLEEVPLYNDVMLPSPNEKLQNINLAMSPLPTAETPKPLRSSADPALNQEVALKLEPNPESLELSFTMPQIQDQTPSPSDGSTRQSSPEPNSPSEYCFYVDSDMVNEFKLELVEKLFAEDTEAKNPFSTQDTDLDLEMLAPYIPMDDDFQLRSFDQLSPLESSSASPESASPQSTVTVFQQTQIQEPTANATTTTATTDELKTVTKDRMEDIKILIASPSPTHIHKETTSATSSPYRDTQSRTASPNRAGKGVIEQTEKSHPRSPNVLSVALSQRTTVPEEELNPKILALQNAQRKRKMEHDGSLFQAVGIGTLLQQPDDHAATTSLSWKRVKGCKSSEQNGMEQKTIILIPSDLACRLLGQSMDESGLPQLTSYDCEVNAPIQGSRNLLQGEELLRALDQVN
# Chain of Cytochrome P450 3A7 (Homo sapiens) (P24462 whole entry, looked up): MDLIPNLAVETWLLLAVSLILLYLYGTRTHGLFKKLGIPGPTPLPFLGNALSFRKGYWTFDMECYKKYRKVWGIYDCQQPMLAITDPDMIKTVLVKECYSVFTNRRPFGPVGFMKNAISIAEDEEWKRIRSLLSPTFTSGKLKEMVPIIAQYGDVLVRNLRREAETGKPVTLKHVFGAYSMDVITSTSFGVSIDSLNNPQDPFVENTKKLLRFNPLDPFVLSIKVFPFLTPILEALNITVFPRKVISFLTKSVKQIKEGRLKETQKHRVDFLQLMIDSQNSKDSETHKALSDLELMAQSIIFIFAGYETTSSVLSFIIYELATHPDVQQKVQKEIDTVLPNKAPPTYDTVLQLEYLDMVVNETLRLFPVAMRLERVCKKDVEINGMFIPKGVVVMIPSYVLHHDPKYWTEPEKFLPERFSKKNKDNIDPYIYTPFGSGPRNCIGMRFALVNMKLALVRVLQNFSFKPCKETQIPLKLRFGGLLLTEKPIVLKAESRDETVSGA
# Chain of Cytochrome P450 3A4 (Homo sapiens) (P08684 whole entry, looked up): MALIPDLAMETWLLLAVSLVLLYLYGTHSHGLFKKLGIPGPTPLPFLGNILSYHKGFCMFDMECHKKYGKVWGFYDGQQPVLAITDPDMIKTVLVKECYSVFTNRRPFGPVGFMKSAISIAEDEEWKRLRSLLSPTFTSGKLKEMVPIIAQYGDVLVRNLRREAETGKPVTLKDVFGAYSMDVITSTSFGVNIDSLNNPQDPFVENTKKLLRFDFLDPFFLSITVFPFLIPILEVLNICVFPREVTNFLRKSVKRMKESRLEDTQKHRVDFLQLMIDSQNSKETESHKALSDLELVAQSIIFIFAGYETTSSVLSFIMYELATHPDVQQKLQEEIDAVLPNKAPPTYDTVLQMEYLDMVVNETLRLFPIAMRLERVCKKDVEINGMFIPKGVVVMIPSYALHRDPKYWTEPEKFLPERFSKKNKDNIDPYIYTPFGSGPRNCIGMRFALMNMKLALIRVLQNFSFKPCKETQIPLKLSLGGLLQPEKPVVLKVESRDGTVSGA
structure (smiles),measurement,setting,value
C=CCC1=C(C)C(OC(=O)C2C(C=C(C)C)C2(C)C)CC1=O (stereo not drawn),AC50,[1],93.2 µM (active) and 95.2 µM (active)
same,outcome,[2],inactive
same,outcome,[3],inactive
same,AC50,[4],64.1 µM (active) and 71.1 µM (active) and 50 µM (active)
same,outcome,[5],inactive
same,outcome,[6],inactive
same,AC50,[7],50 µM (active) and 44.6 µM (active)
same,AC50,[8],84.3 µM (active) and 94.1 µM (active) and 90.4 µM (active)
same,AC50,[9],3.67 µM (active) and 72.6 µM (active) and 19.4 µM (active)
same,AC50,[10],84.3 µM (active)
same,outcome,[10],inactive
same,outcome,[11],inactive
same,outcome,[12],inactive
same,outcome,[13],inactive
same,outcome,[14],inactive
same,outcome,[15],inactive
same,outcome,[16],inactive
same,AC50,[17],82.1 µM (active) and 80.4 µM (active) and 87.9 µM (active)
C=CC1(C)OC(=O)N(c2cc(Cl)cc(Cl)c2)C1=O (stereo not drawn),outcome,[1],inactive
same,AC50,[2],13.6 µM (active)
same,outcome,[3],inactive
same,outcome,[4],inactive
same,outcome,[5],inactive
same,AC50,[18],20.8 µM (active)
same,outcome,[6],inactive
same,outcome,[7],inactive
same,outcome,[8],inactive
same,outcome,[9],inactive
same,outcome,[10],inactive
same,outcome,[11],inactive
same,outcome,[13],inactive
same,outcome,[14],inactive
same,outcome,[15],inactive
same,outcome,[16],inactive
same,outcome,[17],inactive
CCOC(=O)C(Cl)Cc1cc(-n2nc(C)n(C(F)F)c2=O)c(F)cc1Cl (stereo not drawn),outcome,[1],inactive
same,AC50,[2],18.7 µM (active)
same,outcome,[19],inactive
same,outcome,[3],inactive
same,outcome,[4],inactive
same,outcome,[5],inactive
same,outcome,[6],inactive
same,outcome,[7],inactive
same,outcome,[8],inactive
same,outcome,[9],inactive
same,outcome,[10],inactive
same,outcome,[11],inactive
same,outcome,[13],inactive
same,outcome,[14],inactive
same,outcome,[15],inactive
same,outcome,[16],inactive
same,outcome,[17],inactive
CC(C)Oc1cc(-n2nc(C(C)(C)C)oc2=O)c(Cl)cc1Cl,AC50,[1],45.6 µM (active)
same,AC50,[2],1.04 µM (active)
same,outcome,[3],inactive
same,outcome,[4],inactive
same,outcome,[5],inactive
same,outcome,[6],inactive
same,AC50,[7],19.4 µM (active)
same,AC50,[8],50 µM (active)
same,AC50,[9],33.3 µM (active)
same,AC50,[10],80.8 µM (active)
same,AC50,[11],86.2 µM (active)
same,AC50,[12],77.8 µM (active)
same,AC50,[13],50 µM (active)
same,outcome,[14],inactive
same,outcome,[15],inactive
same,outcome,[16],inactive
same,AC50,[17],61.9 µM (active)
COC(=O)N(OC)c1ccccc1COc1ccn(-c2ccc(Cl)cc2)n1,outcome,[1],inactive
same,AC50,[2],78.5 µM (active)
same,AC50,[3],12.1 µM (active)
same,outcome,[4],inactive
same,outcome,[5],inactive
same,AC50,[18],74 µM (active)
same,AC50,[6],87 µM (active)
same,AC50,[7],80.4 µM (active)
same,AC50,[8],15.8 µM (active)
same,AC50,[9],71.9 µM (active)
same,AC50,[10],78.7 µM (active)
same,AC50,[11],80.8 µM (active)
same,AC50,[13],50 µM (active)
same,AC50,[14],80.3 µM (active)
same,AC50,[15],12 µM (active)
same,AC50,[16],50 µM (active)
same,AC50,[17],75.3 µM (active)
CCOC(=O)CC(SP(=S)(OC)OC)C(=O)OCC (stereo not drawn),outcome,[1],inactive
same,outcome,[2],inactive
same,outcome,[3],inactive
same,outcome,[4],inactive
same,outcome,[5],inactive
same,outcome,[18],inactive
same,outcome,[6],inactive
same,outcome,[7],inactive
same,outcome,[8],inactive
same,outcome,[9],inactive
same,outcome,[10],inactive
same,outcome,[11],inactive
same,outcome,[13],inactive
same,outcome,[14],inactive
same,outcome,[15],inactive
same,outcome,[16],inactive
same,outcome,[17],inactive

# Source: PubChem BioAssay (EPA / NIEHS)
